Measurements reported in PubChem BioAssay (NCI).
About 79,000 compounds went through this panel and 15% of them were active in at least one assay; those are over-represented in the sample as a whole. Rule as the data show it: active = growth inhibition above about 70%; inactive = the rest.

Legend:
[1] = NCI Yeast Anticancer Drug Screen. Data for the rad50 strain (AID 155);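 also: 0% = growth of vehicle-only cultures of the same strain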; settings: S. cerevisiae rad50 strain growth inhibition; at 50.0 µM; hits give high values
In short: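 Growth of the mutant yeast was measured after compound exposure and referenced to vehicle-treated cultures.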

[2] = NCI Yeast Anticancer Drug Screen. Data for the mec2-1 strain (AID 157); settings: S. cerevisiae mec2-1 strain, at 50.0 µM, hits give high values
In short: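 Vehicle-treated cultures served as reference for growth inhibition of compound-exposed mec2-1 yeast.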

[3] = NCI Yeast Anticancer Drug Screen. Data for the sgs1 mgt1 strain (AID 161);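 also: 0% = growth of cultures given vehicle only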; settings: S. cerevisiae sgs1 mgt1 strain, at 50.0 µM, hits give high values
In short: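 Read-out: growth inhibition vs vehicle controls. Cells: mutant yeast strain deficient in DNA damage repair.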

[4] = NCI Yeast Anticancer Drug Screen. Data for the cln2 rad14 strain (AID 165);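 also: 0% = growth equal to vehicle treated cultures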; settings: S. cerevisiae cln2 rad14 strain, at 50.0 µM, hits give high values
In short: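 Each compound was tested on cln2 rad14 yeast. Inhibition of growth was calculated against vehicle-exposed controls.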

[5] = NCI Yeast Anticancer Drug Screen. Data for the bub3 strain (AID 167); settings: S. cerevisiae bub3 mutant strain, at 50.0 µM, hits give high values
In short: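 Whole-cell yeast assay. The mutant strain was incubated with compounds, and growth inhibition was determined by comparison with vehicle-treated cells.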

[6] = NCI Yeast Anticancer Drug Screen. Data for the mlh1 rad18 strain (AID 175); settings: S. cerevisiae mlh1 rad18 strain growth inhibition; at 50.0 µM; hits give high values
In short: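 Vehicle-treated cultures served as the reference for growth inhibition in a yeast strain carrying DNA damage repair alterations exposed to each compound.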

Measured: growth inhibition

c1ccc(COCCc2ccccn2)cc1
inactive: [1] -5.3% | [2] -19.9% | [3] -3.85% | [4] -26.1% | [5] -22.2% | [6] -20.4%

CC(O)COc1ccccc1Cl (stereo not given)
inactive: [1] 5.2% | [2] -2% | [3] 16.5% | [4] -46.9% | [5] -0.4% | [6] 6.85%

NCCSCCN
inactive: [1] -7.65% | [2] -2.45% | [3] -4.65% | [4] -0.3% | [5] 13.2% | [6] 8.15%

CCCCOC(=O)/C=C/c1ccc(OC(C)C)cc1
inactive: [1] 3.95% | [2] -9% | [3] -9.4% | [4] -48.1% | [5] 19.9% | [6] -10.4%

CC(=O)c1cccc(NC(=O)N2CCN(c3ccccc3)CC2)c1
inactive: [1] 11.4% | [2] 34% | [3] 20% | [4] 1.25% | [5] 23.9% | [6] 16.6%

O=c1c2ccccc2nc(-c2ccccc2)n1NC(=S)Nc1cccc(Cl)c1
inactive: [1] 7.45% | [2] -27.1% | [3] 3.65% | [4] -71.7% | [5] 28.7% | [6] 0.55%

CC(=O)N1C(NN(C)C)CCN1c1ccccc1 (stereo not given)
inactive: [1] 36% | [2] -28.9% | [3] 13.6% | [4] -4.75% | [5] -22.5% | [6] 2.95%

CCOC1(OCC)CS(=O)(=O)C1c1ccccc1 (stereo not given)
inactive: [1] -1.2% | [2] -10.2% | [3] 1.95% | [4] -26.2% | [5] 12.6% | [6] -18.6%

COc1ccc2oc(=S)[nH]c2c1
inactive: [1] 11.8% | [2] 8.6% | [3] 54.1% | [4] 9.4% | [5] -4.45% | [6] 42.7%

CCN(CC)CC(O)c1ccc2ccccc2c1 (stereo not given)
inactive: [1] 47.6% | [2] 13.2% | [3] 25.8% | [4] -21.2% | [5] 22.4% | [6] 40.9%

COCCNc1cncc(C(N)=O)c1
inactive: [1] 15% | [2] 6.9% | [3] 9.15% | [4] -19.2% | [5] 2.45% | [6] 10.9%

Cc1nn(C(N)=S)c(C)c1N=Nc1ccc(O)cc1
inactive: [1] -5.2% | [2] -4.2% | [3] -4.9% | [4] -29.8% | [5] -11.2% | [6] 15.9%

CCCCCCCCCCCCCCNC(=O)CCl
inactive: [1] 14.8% | [2] -17.5% | [3] -5.8% | [4] -8.5% | [5] -9.25% | [6] -16.2%

CCCCC(CCCC)(C(=O)NC)c1ccccc1
inactive: [1] 3.85% | [2] 6.65% | [3] -4.5% | [4] -14.2% | [5] 17.1% | [6] -23.5%

Cc1ccc(/C=C/c2cc(/C=C/c3ccc(C)cc3)c([N+](=O)[O-])cc2[N+](=O)[O-])cc1
inactive: [1] 23.2% | [2] -15.2% | [3] -2.3% | [4] -61.8% | [5] -1.4% | [6] 1.2%

CCOC(=O)C(C(C)=O)C(c1ccc(N(C)C)cc1)c1ccc(N(C)C)cc1 (stereo not given)
inactive: [1] 4% | [2] -4.35% | [3] -6.6% | [4] -2.4% | [5] 3.95% | [6] -3.4%

CC(=O)c1ccccc1C
inactive: [1] -32.6% | [2] -69.5% | [3] -43.7% | [4] -1.25% | [5] -38.1% | [6] -22.3%

Cc1ncc(CO)c(Nc2ccccc2)n1
inactive: [1] 1.85% | [2] 5.8% | [3] -0.25% | [4] -25.5% | [5] -4.8% | [6] 8.4%

NC(CC(=O)OCc1ccccc1)C(=O)OCc1ccccc1 (stereo not given)
inactive: [1] 9.1% | [2] 9.3% | [3] 16.1% | [4] -5.9% | [5] 3.55% | [6] 4.15%

CSc1nc(N)c(N=Nc2ccc(S(=O)(=O)Nc3cc(C)nc(C)n3)cc2)c(=O)[nH]1
inactive: [1] 17.4% | [2] 15.6% | [3] -10.6% | [4] -0.2% | [5] 2.1% | [6] -3.3%
